Active and inactive are the calls of the source. How the source made its calls: active means hit-call score of the fitted dose curve at least 0.9, where 1 is the maximum; inactive means score below 0.9.
Columns and labels:
Settings in all cases: mRNA level, 48 h; actives raise or lower the signal
[1] = read-out: CFLAR gene, CFLAR (gene 8837); experiment: LTEA_HepaRG_CFLAR: Life Technologies and Expression Analysis (LTEA) Assay for CFLAR gene using HepaRG (AID 2283455)
Outline: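 Differentiated HepaRG cells in serum-free induction medium were exposed 48 h in duplicate to eight half-log concentrations up to 100 uM in 0.5% DMSO; mRNA measured by TaqMan qRT-PCR, normalized to ACTB, GAPDH, POLR2A; bidirectional fitting versus DMSO.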

[2] = read-out: Forkhead box O1 (FOXO1), FOXO1 (gene 2308); experiment: LTEA_HepaRG_FOXO1: Life Technologies and Expression Analysis (LTEA) Assay for Forkhead box O1 (FOXO1) using HepaRG (AID 2283456)
Outline: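 Differentiated HepaRG cells, in serum-free induction medium with 0.5% DMSO, exposed 48 h in duplicate to 8-point half-log series from 100 uM. FOXO1 mRNA measured by TaqMan qRT-PCR, normalized to ACTB, GAPDH, POLR2A; bidirectional fit versus DMSO.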

[3] = read-out: growth arrest and DNA damage 45 (GADD45A), GADD45A (gene 1647); experiment: LTEA_HepaRG_GADD45A: Life Technologies and Expression Analysis (LTEA) Assay for growth arrest and DNA damage 45 (GADD45A) using HepaRG (AID 2283458)
Outline: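 Differentiated HepaRG cells were exposed in duplicate for 48 h in serum-free induction medium to 8-point half-log concentrations up to 100 uM in 0.5% DMSO. GADD45A mRNA was measured by TaqMan qRT-PCR, normalized to ACTB, GAPDH and POLR2A, with bidirectional fitting versus DMSO.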

[4] = read-out: Forkhead box O3 (FOXO3), FOXO3 (gene 2309); experiment: LTEA_HepaRG_FOXO3: Life Technologies and Expression Analysis (LTEA) Assay for Forkhead box O3 (FOXO3) using HepaRG (AID 2283459)
Outline: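 Differentiated human HepaRG cells, 48 h post-plating, exposed in duplicate for 48 h in serum-free induction medium; 8-point half-log series from 100 uM in 0.5% DMSO. FOXO3 mRNA by TaqMan qRT-PCR, normalized to ACTB/GAPDH/POLR2A; bidirectional fit versus DMSO.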

[5] = read-out: ABC Transporter (ABCC3), ABCC3 (gene 8714); experiment: LTEA_HepaRG_ABCC3: Life Technologies and Expression Analysis (LTEA) Assay for ABC Transporter (ABCC3) using HepaRG (AID 2283462)
Outline: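 Transcriptional change of ABCC3 in HepaRG after 48 h treatment, determined by qRT-PCR normalized to endogenous controls. Concentrations spanned eight half-log steps to 100 uM in 0.5% DMSO.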

[6] = read-out: ABC Transporter (ABCB11), ABCB11 (gene 8647); experiment: LTEA_HepaRG_ABCB11: Life Technologies and Expression Analysis (LTEA) Assay for ABC Transporter (ABCB11) using HepaRG (AID 2283463)
Outline: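 Differentiated human HepaRG cells in serum-free induction medium, dosed in duplicate for 48 h. Eight-point half-log series from 100 uM in 0.5% DMSO; ABCB11 mRNA by qRT-PCR, normalized to ACTB, GAPDH, POLR2A, fitted bidirectionally versus DMSO.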

[7] = read-out: ABC Transporter (ABCC2), ABCC2 (gene 1244); experiment: LTEA_HepaRG_ABCC2: Life Technologies and Expression Analysis (LTEA) Assay for ABC Transporter (ABCC2) using HepaRG (AID 2283464)
Outline: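 After plating and 48 h culture, HepaRG medium is replaced with serum-free induction medium and chemicals are added (8 concentrations, max 100 uM, 0.5% DMSO) for 48 h. Total RNA then undergoes qRT-PCR for ABCC2 with housekeeping normalization.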

[8] = read-out: Peroxisomal acyl-coenzyme A oxidase 1 (ACOX1) gene, ACOX1 (gene 51); experiment: LTEA_HepaRG_ACOX1: Life Technologies and Expression Analysis (LTEA) Assay for Peroxisomal acyl-coenzyme A oxidase 1 (ACOX1) gene using HepaRG (AID 2283467)
Outline: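 HepaRG cells, plated 48 h then switched to serum-free induction medium, were exposed in duplicate for 48 h to 8-point half-log concentrations up to 100 uM in 0.5% DMSO. ACOX1 mRNA was measured by qRT-PCR, normalized to ACTB/GAPDH/POLR2A, and fitted bidirectionally versus DMSO.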

[9] = read-out: Alkaline Phosphatase, Placental (ALPP) gene, ALPP (gene 250); experiment: LTEA_HepaRG_ALPP: Life Technologies and Expression Analysis (LTEA) Assay for Alkaline Phosphatase, Placental (ALPP) gene using HepaRG (AID 2283468)
Outline: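 Using human liver HepaRG cells, chemicals are tested in duplicate over 48 h at half-log concentrations topping at 100 uM; phenobarbital 1 mM serves as induction control. ALPP mRNA change by qRT-PCR, bidirectional fit against vehicle.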

[10] = read-out: Bcl-2 (BAD) gene, BAD (gene 572); experiment: LTEA_HepaRG_BAD: Life Technologies and Expression Analysis (LTEA) Assay for Bcl-2 (BAD) gene using HepaRG (AID 2283469)
Outline: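 Differentiated HepaRG cells were exposed in duplicate in 0.5% DMSO for 48 h to eight-point half-log concentrations up to 100 uM. BAD mRNA was measured by Fluidigm TaqMan qRT-PCR, normalized to ACTB, GAPDH and POLR2A, and fitted bidirectionally against DMSO.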

[11] = read-out: Bcl-2 (BAX) gene, BAX (gene 581); experiment: LTEA_HepaRG_BAX: Life Technologies and Expression Analysis (LTEA) Assay for Bcl-2 (BAX) gene using HepaRG (AID 2283470)
Outline: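 Differentiated human HepaRG cells, plated 48 h then switched to serum-free induction medium, were exposed 48 h to 8 half-log concentrations up to 100 uM in 0.5% DMSO; BAX mRNA measured by qRT-PCR, normalized to ACTB, GAPDH, POLR2A.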

[12] = read-out: Alpha-fetoprotein (AFP) gene, AFP (gene 174); experiment: LTEA_HepaRG_AFP: Life Technologies and Expression Analysis (LTEA) Assay for Alpha-fetoprotein (AFP) gene using HepaRG (AID 2283472)
Outline: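 Human HepaRG cells plated 48 h, then switched to serum-free induction medium and exposed in duplicate for 48 h to 8-point half-log series from 100 uM in 0.5% DMSO. AFP mRNA by qRT-PCR, normalized to ACTB, GAPDH, POLR2A; bidirectional fit versus DMSO.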

BCL2L11 (gene 10018) = experiment: LTEA_HepaRG_BCL2L11: Life Technologies and Expression Analysis (LTEA) Assay for Bcl-2 (BCL2L11) gene using HepaRG (AID 2283473)
Outline: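 Human hepatic HepaRG cultures are treated 48 h with test chemicals (maximum 100 uM, 0.5% DMSO vehicle). Expression of BCL2L11 is measured by qRT-PCR against ACTB, GAPDH and POLR2A, with activity in either direction scored relative to vehicle.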

[13] = read-out: Apolipoprotein A-V (APOA5) gene, APOA5 (gene 116519); experiment: LTEA_HepaRG_APOA5: Life Technologies and Expression Analysis (LTEA) Assay for Apolipoprotein A-V (APOA5) gene using HepaRG (AID 2283474)
Outline: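 Concentration-response of APOA5 expression in HepaRG: eight half-log doses to 100 uM, 48 h, qRT-PCR normalized to ACTB/GAPDH/POLR2A, bidirectional fitting with 0.5% DMSO as baseline.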

[14] = read-out: growth arrest and DNA damage 45 (GADD45B), GADD45B (gene 4616); experiment: LTEA_HepaRG_GADD45B: Life Technologies and Expression Analysis (LTEA) Assay for growth arrest and DNA damage 45 (GADD45B) using HepaRG (AID 2283461)
Outline: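 Human HepaRG monolayers receive chemicals for 48 h at eight half-log concentrations, highest 100 uM, in 0.5% DMSO. Expression is measured by TaqMan qRT-PCR and normalized to ACTB, GAPDH and POLR2A.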

[15] = read-out: adenosine kinase (ADK) gene, ADK (gene 132); experiment: LTEA_HepaRG_ADK: Life Technologies and Expression Analysis (LTEA) Assay for adenosine kinase (ADK) gene using HepaRG (AID 2283471)
Outline: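 Read-out is ADK transcript level measured by qRT-PCR and normalised to three housekeeping genes. Cells are human HepaRG, dosed for 48 h at up to 100 uM in 0.5% DMSO. Gain or loss of signal is fitted against DMSO controls.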

[16] = read-out: ATP-citrate lyase (ACLY), ACLY (gene 47); experiment: LTEA_HepaRG_ACLY: Life Technologies and Expression Analysis (LTEA) Assay for ATP-citrate lyase (ACLY) using HepaRG (AID 2283466)
Outline: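 Differentiated HepaRG cells exposed 48 h in serum-free induction medium to eight half-log concentrations up to 100 uM in 0.5% DMSO, duplicates. Transcript measured by Fluidigm TaqMan qRT-PCR, normalized to ACTB, GAPDH, POLR2A; bidirectional fit versus DMSO.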

[17] = read-out: Broad substrate specificity ATP-binding cassette transporter ABCG2 (Homo sapiens) (UniProt Q9UNQ0); experiment: LTEA_HepaRG_ABCG2: Life Technologies and Expression Analysis (LTEA) Assay for ABC Transporter (ABCG2) using HepaRG (AID 2283465)
Outline: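 Differentiated HepaRG cells were exposed for 48 h in serum-free induction medium to 8 half-log concentrations, top 100 uM, in 0.5% DMSO. ABCG2 mRNA was measured by qRT-PCR, normalized to ACTB, GAPDH and POLR2A, with bidirectional fitting versus DMSO.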

Measured: AC50

Sequence of Broad substrate specificity ATP-binding cassette transporter ABCG2 (Homo sapiens) (Q9UNQ0 whole entry, looked up): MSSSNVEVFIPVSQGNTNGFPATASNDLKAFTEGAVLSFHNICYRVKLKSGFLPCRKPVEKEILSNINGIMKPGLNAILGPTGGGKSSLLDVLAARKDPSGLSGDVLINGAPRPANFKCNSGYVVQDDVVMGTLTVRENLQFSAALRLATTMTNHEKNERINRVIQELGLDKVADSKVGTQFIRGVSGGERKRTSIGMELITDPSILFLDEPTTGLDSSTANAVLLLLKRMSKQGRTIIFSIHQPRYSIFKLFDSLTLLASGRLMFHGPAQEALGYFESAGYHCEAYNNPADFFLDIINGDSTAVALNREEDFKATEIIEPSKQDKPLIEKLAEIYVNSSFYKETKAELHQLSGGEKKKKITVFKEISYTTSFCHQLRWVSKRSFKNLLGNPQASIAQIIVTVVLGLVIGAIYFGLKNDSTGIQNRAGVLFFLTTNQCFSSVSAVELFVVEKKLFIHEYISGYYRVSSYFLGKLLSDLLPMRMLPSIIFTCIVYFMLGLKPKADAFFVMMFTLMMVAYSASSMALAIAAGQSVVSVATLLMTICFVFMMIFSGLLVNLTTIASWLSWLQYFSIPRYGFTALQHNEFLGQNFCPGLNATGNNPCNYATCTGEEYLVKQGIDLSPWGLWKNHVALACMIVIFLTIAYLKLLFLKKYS

Cc1cc2c3c(c1)C(c1ccccc1)=N[C@@H](NC(=O)c1ccncc1)C(=O)N3CC2
active: [4] 50 µM | [9] 10.3 µM | [12] 50 µM | [13] 62.5 µM
not listed: [14] | [15] | [16] | [17]
inactive: all other assays above

CCC(C)c1cc([N+](=O)[O-])cc([N+](=O)[O-])c1O (stereo not drawn)
inactive: [5]
active: [1] 1.5 µM | [2] 3.37 µM | [3] 1.07 µM | [4] 1.77 µM | [14] 10.7 µM | [7] 1.46 µM | [8] 1.4 µM | [9] 1.58 µM | [12] 2.35 µM | BCL2L11 (gene 10018) 1.39 µM | [13] 1.58 µM

C=CC(N)=O
not listed: [6] | [14] | [16] | [17]
inactive: all other assays above

N#Cc1ccc(N(CC(N)=O)CC(F)(F)F)cc1C(F)(F)F
active: [6] 0.353 µM
not listed: [10] | [11] | [14] | [17]
inactive: all other assays above

ClC1=C(Cl)[C@]2(Cl)[C@@H]3[C@H]4C[C@H]([C@@H]5O[C@H]45)[C@@H]3[C@@]1(Cl)C2(Cl)Cl
active: [6] 5.27 µM | [7] 2.13 µM | [12] 31.1 µM | [13] 50 µM
not listed: [11] | [15] | [16] | [17]
inactive: all other assays above

O=S(=O)(O)C(F)(F)C(F)(F)C(F)(F)C(F)(F)C(F)(F)C(F)(F)F
active: [8] 6.58 µM | [13] 3.42 µM
not listed: [6] | [10] | [11] | [14] | [15] | [17]
inactive: all other assays above

Cc1ccccc1[N+](=O)[O-]
not listed: [6] | [14] | [15] | [16] | [17]
inactive: all other assays above

CN(C)c1nc(=O)n(C2CCCCC2)c(=O)n1C
active: [9] 12.5 µM
not listed: [10] | [11] | [14] | [15] | [16]
inactive: all other assays above

Clc1ccc(Cl)cc1
not listed: [6] | [10] | [11] | [14] | [15] | [16]
inactive: all other assays above
